Structures are written as SMILES. Results filed as inconclusive are left out. The source made the active and inactive calls. The calls were made as follows: active = hit-call score of the fitted dose curve at least 0.9, where 1 is the maximum; inconclusive = response in the unintended direction; inactive = score below 0.9.

The AC50 is the concentration giving half of the maximal activity seen.

Oxysterols receptor LXR-beta (Homo sapiens), sequence (P55055 whole entry, looked up, the tested form may be a part): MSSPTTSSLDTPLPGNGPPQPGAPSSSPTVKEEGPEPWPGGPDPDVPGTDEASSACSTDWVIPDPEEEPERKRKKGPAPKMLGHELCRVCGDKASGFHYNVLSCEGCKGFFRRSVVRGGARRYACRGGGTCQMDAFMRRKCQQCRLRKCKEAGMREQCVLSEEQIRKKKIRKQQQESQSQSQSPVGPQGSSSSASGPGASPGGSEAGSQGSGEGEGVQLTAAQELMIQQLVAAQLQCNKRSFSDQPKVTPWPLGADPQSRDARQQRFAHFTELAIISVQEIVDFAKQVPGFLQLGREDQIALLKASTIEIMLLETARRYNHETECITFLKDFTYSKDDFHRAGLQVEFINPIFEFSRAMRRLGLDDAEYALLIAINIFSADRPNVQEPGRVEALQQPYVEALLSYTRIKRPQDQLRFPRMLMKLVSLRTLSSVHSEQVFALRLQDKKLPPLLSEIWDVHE

This assay has as its target Oxysterols receptor LXR-beta (Homo sapiens) (UniProt P55055). The assay is described as follows: ATG_LXRb_TRANS: Attagene TRANS-FACTORIAL HepG2 Assay for human Liver X Receptor beta (LXRb) (AID 2282981). The conditions noted are these: HepG2 Attagene TRANS GAL4-LXRb reporter, mRNA. The procedure:
ATG_TRANS is a cell-based, multiplexed-readout assay that uses HepG2, a human liver cell line, with measurements taken at 24 hours after chemical dosing in a 24-well plate.ATG_LXRb_TRANS is one of 30 assay component(s) measured or calculated from the ATG_TRANS assay. It is designed to make measurements of mRNA induction, a form of inducible reporter, as detected with fluorescence intensity signals by Reverse transcription polymerase chain reaction (RT-PCR) and Capillary electrophoresis technology.Data from the assay component ATG_LXRb_TRANS was analyzed into 1 assay endpoint. This assay endpoint, ATG_LXRb_TRANS, was analyzed in the positive analysis fitting direction relative to DMSO as the negative control and baseline of activity. Using a type of inducible reporter, measures of mRNA for gain-of-signal activity can be used to understand the reporter gene at the transcription factor-level as they relate to the gene NR1H2. Furthermore, this assay endpoint can be referred to as a primary readout, because this assay has produced multiple assay endpoints where this one serves a reporter gene function. To generalize the intended target to other relatable targets, this assay endpoint is annotated to the nuclear receptor intended target family, where the subfamily is non-steroidal.
Human liver HepG2 cells are transiently transfected with multiple reporter transcription units (MRTUs) in 6-well plates using FuGene 6 reagent (Roche; 3 ml FuGene/1 mg DNA). The MRTU constructs are regulated by a cis-regulating element (promoter). […] A major difference between the CIS and TRANS system is that in CIS activities of endogenous TFs are measured, whereas the TRANS assay evaluates changes in activities of exogenous, chimeric NR-Gal4 proteins. […] At the end of 24 hour incubation, total RNA was isolated using TriZol reagent (Invitrogen). The isolated RNA is then reverse-transcribed using oligo(dT) primer and Mo-MLV reverse transcriptase (Invitrogen) with DNAse I (Ambion) treatment for 30 min. The one-tenth of the produced cDNA was amplified by PCR using Taq DNA polymerase (Invitrogen) and two reporter sequence-specific primers. The PCR products were fluorescently labeled by primer extension with 6-arboxyfluorescein (6-FAM) 5'-labeled reporter sequence-specific primer (2 min at 95 C, 20 s at 68 C and 10 min at 72 C) and these products were digested with 5U of HpaI (New England Biolabs) for 2h at 37 C. The fragments were purified using Qiaquick PCR columns (Qiagen), analyzed on an ABI 3130xL genetic analyzer (Applied Biosystems) with peak positions identified by using a set of X-rhodamine (ROX)-labeled MapMarker1000 molecular weight standards (BioVentures). The raw capillary electrophoresis data was processed using Attagraph software (Attagene).
In the case of `CCCC(=O)C(CC)Sc1ccoc1C` (stereo not given), the compound was called inactive.

On to `FC(F)(F)COCC(F)(F)F`, for which the call was inactive.

Take `CC(=O)c1ccccn1`: the result was inactive.

On to `CCCCCCCCCCCCCCCC(=O)OC/C=C(C)/C=C/C=C(C)/C=C/C1=C(C)CCCC1(C)C`, for which the compound was called inactive.

Take `CC(C)(CO)[C@@H](O)C(=O)NCCC(=O)O`: the result was inactive.

On to `COC(C)(C)CC(C)=O`, for which the outcome was inactive.

Take `Cc1cc(C)nc(NS(=O)(=O)c2ccc(N)cc2)n1`: the compound was classed as inactive.

As for `CC(=O)OCCCc1ccccc1`, the compound was classed as inactive.

As to `Cc1ccc(N)c(S(=O)(=O)O)c1`, the outcome was inactive.

As for `CCC(C)S` (stereo not given), the compound was called inactive.

Turning to `CC(C)CC(C)CC(O)CC(C)C` (stereo not given), the call was inactive.

Turning to `CCCCCCCCSCCO`, the result was inactive.

Consider `COc1ccccc1[N+](=O)[O-]`, for which the compound was called inactive.

As to `C=C(C)C1CC=C(C)C(=O)C1` (stereo not given), the outcome was inactive.

Take `C=C(C)[C@H]1CC=C(C)C(=O)C1`: the compound was classed as inactive.

With `C=C(C)C(=O)OCC(CC)(COC(=O)C(=C)C)COC(=O)C(=C)C`, the outcome was inactive.

As to `CCCCCCOC(=O)CCC`, the result was inactive.

Consider `CC1C2CC(CC2C2CCCC(O)C2)C1(C)C` (stereo not given), for which the AC50 is 62.5 µM (active).

For `COC(C)(C)CCCC(C)CC=O` (stereo not given), the compound was called inactive.

In the case of `CCCCCCCCCCCC(=O)OCC(O)CO` (stereo not given), the compound was classed as inactive.

Consider `Nc1c(S(=O)(=O)O)cc(Br)c2c1C(=O)c1ccccc1C2=O`, for which the compound was classed as inactive.

For the compound `CC(=O)C(C)O` (stereo not given), the compound was called inactive.

For the compound `Nc1ccccc1[N+](=O)[O-]`, the call was inactive.

As to `C[C@H]1O[C@@H](O[C@H]2[C@@H](O)C[C@H](O[C@H]3[C@@H](O)C[C@H](O[C@H]4CC[C@@]5(C)[C@H](CC[C@@H]6[C@@H]5C[C@@H](O)[C@]5(C)[C@@H](C7=CC(=O)OC7)CC[C@]65O)C4)O[C@@H]3C)O[C@@H]2C)C[C@H](O)[C@@H]1O`, the result was inactive.

On to `O=C(Nc1ccc([N+](=O)[O-])cc1)Nc1ccc([N+](=O)[O-])cc1` (tested in a mixture with another compound), for which the result was inactive.

Consider `C1CCCCC1`, for which the call was inactive.

Turning to `C=CCCC(=O)/C=C/C1C(C)=CCCC1(C)C` (stereo not given), the result was inactive.

Turning to `CS(=O)(=O)c1ccc(Cl)cc1`, the call was inactive.

Consider `CCCCCCOC(=O)C(C)C`, for which the result was inactive.

Consider `CC(CN=Cc1ccccc1O)N=Cc1ccccc1O` (stereo not given), for which the outcome was inactive.

`CCCCCCC(C)Nc1ccc(Nc2ccccc2)cc1` (stereo not given): the compound was called inactive.

Take `O=C1OC[C@H](Cc2cccc(O)c2)[C@H]1Cc1cccc(O)c1`: the outcome was inactive.

For the compound `CCO/C=C1\N=C(c2ccccc2)OC1=O`, the result was inactive.

`Cc1ncc[nH]1`: the outcome was inactive.

For `Nc1c(Cl)cc(Cl)cc1[N+](=O)[O-]`, the outcome was inactive.

As to `CC(C)NCC(O)COc1ccc(CC(N)=O)cc1` (stereo not given), the call was inactive.

Take `CC(=O)O[C@@H]1C[C@@H]2CC[C@@]1(C)C2(C)C`: the call was inactive.

In the case of `CCC(C)=O`, the compound was classed as inactive.

On to `COC(=O)c1ccc(OC)cc1`, for which the call was inactive.

On to `CCOC(=O)[C@@H](C)Oc1ccc(Oc2nc3ccc(Cl)cc3o2)cc1`, for which the call was inactive.

The values above are taken from PubChem BioAssay (EPA / NIEHS).
